The full list was thinned out, with hits kept by preference.
TbREL1 primary: TbREL1 RNA ligase inhibitors, primary screen, biochemical, FRET fluorescence | RNA-editing ligase 1, mitochondrial (Trypanosoma brucei brucei), P86926 | TbREL1 RNA ligation | inhibition, % at 9.66 µM | 0.49% of 89,000 active | AID 1117264, 2014;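 active means inhibition above the mean inhibition across all screened compounds plus 3 SD, cut at about 11% in these data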;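 further: 0% = plate median of test wells and 100% = NSC42067 control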
Target sequence (P86926 whole entry, looked up): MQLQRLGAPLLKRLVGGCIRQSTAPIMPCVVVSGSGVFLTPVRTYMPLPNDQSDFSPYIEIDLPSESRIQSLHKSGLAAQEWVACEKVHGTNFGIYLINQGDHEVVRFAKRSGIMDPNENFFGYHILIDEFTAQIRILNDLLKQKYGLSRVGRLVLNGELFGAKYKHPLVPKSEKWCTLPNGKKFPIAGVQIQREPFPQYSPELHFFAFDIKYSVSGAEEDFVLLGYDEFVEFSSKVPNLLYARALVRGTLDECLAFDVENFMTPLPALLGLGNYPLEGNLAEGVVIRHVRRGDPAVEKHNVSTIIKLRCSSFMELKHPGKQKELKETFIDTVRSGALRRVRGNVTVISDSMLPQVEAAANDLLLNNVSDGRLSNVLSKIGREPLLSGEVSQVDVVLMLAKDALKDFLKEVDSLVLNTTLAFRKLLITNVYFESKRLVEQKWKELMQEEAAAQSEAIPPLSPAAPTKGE
TbREL1 conf: TbREL1 RNA ligase inhibitors, confirmation, biochemical, FRET fluorescence, triplicate; shares compounds with TbREL1 primary; 37% of 390 active; AID 1117282, 2014; inhibition, % at 9.66 µM; TbREL1 RNA ligation;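 active means mean inhibition across replicates above a set limit taken from the earlier primary screen, cut at about 11% in these data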;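 further: 0% = REL1 with substrate and DMSO and 100% = REL1 plus control inhibitor NSC42067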
* marks the source's active call; other numbers are inactive results.

SMILES	TbREL1 primary	others
CN(C)CCCNc1ncnc2sc(-c3ccccc3)cc12	14*	TbREL1 conf=4
CCOC(=O)[C@]12CCCC=C1N(Cc1ccc(OC)cc1)C(=O)[C@@H]2CC(=O)NCc1ccc(C)o1	-7
COC(=O)C1=C(C)N(C)C(=NCc2ccc(OC)cc2)NC1c1ccccc1C(F)(F)F (stereo unspecified)	6
Cc1ccc(C(=O)C2CCN(CC(=O)N3CCCC3)CC2)cc1	-1
O=C(C[n+]1cc(-c2ccc(F)cc2)n2c1CCC2)Nc1nc(-c2ccc(F)cc2)cs1	2
CC(=O)N1CCN(c2cc(-c3ccco3)nc3cc(-c4ccccc4)nn23)CC1	11
O=C(O)c1cccc(NS(=O)(=O)c2cccc3cccnc23)c1	0
CCOC(=O)c1cccc(NC(=O)CN(C)S(=O)(=O)c2ccc(Cl)s2)c1	3
COC(=O)C1=C(C)N(Cc2ccccc2C(F)(F)F)C(=NCc2ccc(C(F)(F)F)cc2)NC1c1ccccc1 (stereo unspecified)	16*	TbREL1 conf=18*
CS(=O)(=O)c1ccc(C(=O)Nc2nc(-c3ccco3)c(-c3ccco3)s2)cc1	82*	TbREL1 conf=6
CC(C)CCN(C)C1CCN(C(=O)Nc2ccc3c(c2)OCO3)CC1	-1
CC(=O)c1ccc(NC(=O)NC2CCCCN(Cc3ccc(Cl)cc3)C2=O)cc1 (stereo unspecified)	-2
Cc1ccc2nc(C3CCCCC3)c(Cc3ccccc3C(F)(F)F)n2c1	-2
O=[N+]([O-])c1ccccc1S(=O)(=O)N1CCC(c2cn3ccccc3n2)CC1	4
C/C(=N\NC(=O)C1CC1)c1ccc(C)c(C)c1	-2
CCCCCn1nnnc1C1(C)Cn2nccc2C(=O)N1Cc1ccco1 (stereo unspecified)	0
CC(C)C(NC(=O)[C@H](Cc1ccccc1)NC(=O)OCc1ccccc1)P(=O)(O)OC(Cc1ccccc1)C(=O)O (stereo partly specified)	5
O=C(CSc1nnc(Cn2c(=O)sc3ccccc32)n1-c1ccccc1)N1CCCC1	1
COC(=O)C1=C(C)N(Cc2cccc(C(F)(F)F)c2)C(=NCc2cc(OC)c(OC)c(OC)c2)NC1c1ccccc1C(F)(F)F (stereo unspecified)	14*	TbREL1 conf=19*
COC(=O)C1=C(C)N(Cc2ccccc2C(F)(F)F)C(=NCc2ccc(OC)cc2)NC1c1ccc(Cl)cc1 (stereo unspecified)	12*	TbREL1 conf=16*
Cc1cc(=O)n(-c2ccc(C(=O)O)cc2)[nH]1	0
Cc1ccccc1CN1CCCCC(NC(=O)C2CCC2)C1=O (stereo unspecified)	-4
CCCCN1C[C@@H]2CSCCS(=O)(=O)N2C1=O	7
CC1(Cc2ccc(F)c(Cl)c2)C(=O)Nc2c(Cl)cccc21 (stereo unspecified)	-4
COC(=O)C1=C(C)N(Cc2ccccc2C(F)(F)F)C(=NCc2ccc3c(c2)OCO3)NC1c1cccc(Cl)c1 (stereo unspecified)	14*	TbREL1 conf=14*
SMILES	TbREL1 primary	others
O=C(c1ccc([N+](=O)[O-])cc1)N1CCN(C(=O)c2cccnc2)CC1	-2
O=C(Nc1ccccc1)N1CCN(c2ccc(F)cc2)CC1	2
CCCNC(=O)c1cc2c(c(-c3cccc(-c4ccccc4F)c3)n1)[C@H](CCO)N(C(=O)CC1CC1)C2	3
CN1CCN(C(=S)Nc2ccc([N+](=O)[O-])cc2)CC1	-2
COc1ccccc1C#CC1=CC(=O)C[C@H](c2ccc(F)cc2)C1	3
CCN(CC)c1c2c(nc3ncnn13)CCCC2	6
CCOc1cccc(-c2nnc(SCC(=O)Nc3ccc4c(c3)OCO4)n2N)c1	-1
Cc1ccc(N2C(=O)c3ccc(C(=O)O)cc3C2=O)cc1C	0
O=C(O)c1ccnc(C(=O)O)c1	13*	TbREL1 conf=16*
CCCC1CCC2(CCCN2CCOC(=O)Nc2cccc(Cl)c2)CC1 (stereo unspecified)	2
COc1ccc(Cn2cc(CN3CC(N4CCN(C5CCN(C)CC5)CC4)CS3(=O)=O)nn2)cc1 (stereo unspecified)	3
COc1ccc(/C=N/NC(=O)c2cccc(NC(=O)c3ccccc3Cl)c2)cc1	2
O=c1[nH]c2ccc(S(=O)(=O)N3CCCC3)cc2o1	1
CCN=C1NC(c2ccc(F)cc2)C(C(=O)OC)=C(C)N1Cc1ccc(C(F)(F)F)cc1 (stereo unspecified)	4
CCN=C1NC(c2ccc(C(F)(F)F)cc2)C(C(=O)OC)=C(C)N1Cc1ccccc1C(F)(F)F (stereo unspecified)	11*	TbREL1 conf=12*
O=C(COC(=O)c1ccco1)NC1CCCc2ccccc21 (stereo unspecified)	1
C=CCCC(=O)N(Cc1ccccc1)c1ccccc1C(=O)Nc1cc(OC)ccc1OC	-4
COC(=O)CNC(=O)CNC1(C(=O)NCCc2c[nH]c3ccccc23)CCCCC1	-5
CC1CCN(c2ccc(C(=O)O)cc2NS(=O)(=O)c2ccc(C(C)(C)C)cc2)CC1	-1
COc1ccc(-n2c(SCC(=O)Nc3ccccc3-c3ccccc3)nnc2-c2ccco2)cc1	4
COc1ccc(-c2c(C(=O)c3ccccc3)[nH]c(N)c2C(=O)c2c[nH]c3ccccc23)cc1OC	-5
O=C(CSc1nnc(-c2ccco2)n1-c1ccc(Cl)cc1)Nc1ccc(S(=O)(=O)Nc2nccs2)cc1	3
O=C1C(C=NCc2cccnc2)=C(O)c2ccccc21	2
O=C(NC1CCCCN(Cc2ccc(Cl)cc2)C1=O)c1cccc([N+](=O)[O-])c1 (stereo unspecified)	2
CCCNC(=O)C(=O)NCCC1=CCCCC1	1

Compound activity: PubChem, The Scripps Research Institute Molecular Screening Center
